Screens (PubChem BioAssay)
Compounds with a hit are over-represented: about 4.7% of the library has one in this group of screens.
HTT-AS promoter: Primary qHTS for Identification of Small Molecule Activators of Huntingtin-Antisense Promoter Activity. HEK293 HTT-AS promoter firefly luciferase reporter, 24 h; response scale: percent change from vehicle, -100% = no light. Potency, µM (doses to about 57.5 µM), most hits filed as activators. actives 0.24% (n = 48,000). AID 1508624, 2021; note: nearly all actives have a fitted effect of over 55% in size
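HEK293 Fluc reporter, 2,500 cells/well, 24 h pre-culture; cpds up to 57.5 uM final, 24 h 37 degrees C; Dual-Glo, 10 min RT; normalized vehicle = 0%, zero RLU = -100%.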
FH mod: Identification of activators of human fumarate hydratase by quantitative high-throughput screening | Fumarate hydratase, mitochondrial (Homo sapiens), P07954 | FH coupled MDH/diaphorase resazurin fluorescence, 15 min | Potency, µM (doses to about 79.9 µM), actives largely listed as inhibitors | actives 0.22% (n = 54,000); note: the screen sought activators but most active calls are inhibition curves; nearly all actives have a fitted effect of over 45% in size
Target sequence (P07954 whole entry, looked up): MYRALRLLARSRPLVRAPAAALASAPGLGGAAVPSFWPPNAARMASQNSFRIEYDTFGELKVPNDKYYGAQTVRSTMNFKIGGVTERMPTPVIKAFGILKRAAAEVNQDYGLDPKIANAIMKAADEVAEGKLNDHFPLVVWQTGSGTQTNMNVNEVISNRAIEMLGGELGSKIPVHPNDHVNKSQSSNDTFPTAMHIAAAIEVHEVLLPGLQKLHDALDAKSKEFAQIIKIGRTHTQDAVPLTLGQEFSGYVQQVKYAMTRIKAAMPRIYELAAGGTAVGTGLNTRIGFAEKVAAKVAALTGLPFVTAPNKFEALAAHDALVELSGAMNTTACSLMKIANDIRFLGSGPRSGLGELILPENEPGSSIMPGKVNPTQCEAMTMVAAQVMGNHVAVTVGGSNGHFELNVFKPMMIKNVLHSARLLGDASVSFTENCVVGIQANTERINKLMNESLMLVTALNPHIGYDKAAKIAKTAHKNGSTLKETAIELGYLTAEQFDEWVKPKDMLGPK
GALC G270D act: A Novel Cell-Based Assay to Identify Small Molecules for B -Galactocerebrosidase; P54803; 145M-Twi-hGALC-G270D cells (Twitcher mouse brain line with human GALC G270D), HMU-beta-Gal fluorescence, 48 h; Potency, µM (highest dose often 57.5 µM), hits mostly activators; actives 0.1% (n = 45,000); note: nearly all actives have a fitted effect of over 65% in size
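Live 145M-Twi cells (Twitcher mouse brain-derived, GALC-null) stably expressing human GALC-G270D, with a wild-type GALC line, were compound-treated. Residual GALC activity was then read as fluorescence from 0.1 mM final HMU-β-gal at pH 5.2; higher signal means activation.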
HTT promoter inh: Primary qHTS for Identification of Small Molecule Inhibitors of Huntingtin Promoter Activity; HEK293 HTT promoter firefly luciferase reporter, 24 h; Potency, µM (doses to about 57.5 µM), usual class: inhibitors; actives 0.93% (n = 48,000); AID 1508623, 2021; note: nearly all actives have a fitted effect of over 50% in size
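HEK293 cells carrying firefly luciferase reporters were seeded at 2,500 per well in Opti-MEM and cultured for 24 h. They were then treated with compounds at up to 57.5 uM final for 24 h at 37 degrees C before Dual-Glo luminescence readout.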
GPR32 ag: qHTS for Agonists of Human Resolvin D1 Receptor DRV1 | actives 2.5% (n = 48,000) | AID 1346428, 2018 | activation, % at 76.9 µM | CHO-K1 GPR32 beta-arrestin PathHunter luminescence, 90 min; zero percent set by DMSO-only wells | Probable G-protein coupled receptor 32 (Homo sapiens), O75388;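 active = activation of at least 60% and not above a set upper limit, about 1 call in 100 departs from these limits; inconclusive = activation of 40% to 60%, or above that upper limit; inactive = activation under 40%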
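PathHunter enzyme-fragment complementation, CHO-K1 GPR32 stable line; 2,500 cells/well, overnight attach; cpd 90 min 37 °C 5% CO2; detection reagent 1 h RT; chemiluminescence. DMSO = EC0.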
NTMT1 inh: Primary qHTS for Inhibitors of N-terminal methyltransferase 1 (NTMT1): MTaseGlo Assay. N-terminal Xaa-Pro-Lys N-methyltransferase 1 (Homo sapiens), Q9BV86. NTMT1 MTase-Glo SAH luminescence, purified enzyme. Potency, µM (top dose mostly 114 µM), hits mostly inhibitors. actives 2.5% (n = 59,000). AID 1645870, 2021; note: nearly all actives have a fitted effect of over 65% in size
Numbers stand for hits; i = inactive; ? = inconclusive; nt = no result given; ! = a repeat was not active; [ ] = another dose, or the depositor's remark. Unless noted, calls come from the whole dose curve; as a rule, active = well fitted curve in the direction sought with a large enough effect; inconclusive = small, poorly fitted or top-dose-only effect, or another doubt; inactive = no such curve, though single readings can be large; an effect the other way counts as inactive or inconclusive.

SMILES	HTT-AS promoter	FH mod	GALC G270D act	HTT promoter inh	GPR32 ag	NTMT1 inh
CC(C)(C)c1cnc(CSc2cnc(NC(=O)C3CCNCC3)s2)o1	i	i	nt	?	nt	50.1µM!
Cc1cc(C)c2sc(N3CCN(C(=O)c4ccc(N(C)C)cc4)CC3)nc2c1	i	?	i	i	i	i
CCCCNC(=O)Nc1ccc2c(c1)N(C)C(=O)c1ccccc1S2	i	i	i	?	i	89µM
Cc1cccc(NC(c2cccc(Cl)c2)c2ccc3cccnc3c2O)n1 (stereo not given)	i	i	i	10µM	i	i
CCCCC(=O)Oc1ccc2oc(-c3ccc(OC)cc3)cc(=O)c2c1	2µM	i	i	i	i	i
Cc1cccc(-c2[nH]ncc2-c2ccc(F)c(-c3cnn(CCO)c3)c2)n1	nt	i	nt	nt	nt	?
CCN(CC)CCOc1ccc(C(O)(Cc2ccc(Cl)cc2)c2ccc(C)cc2)cc1 (stereo not given)	i	i	i	i	63.1	i
O=c1cc(COc2ccccc2Cl)nc2scc(-c3ccccc3)n12	i	i	i	i	86	i
Cc1cc(-n2c(=O)ccc3cnc4[nH]ccc4c32)ccc1F	nt	nt	nt	nt	nt	i
COc1cc(-c2nc3cnccn3c2Nc2ccc(C(C)C)cc2)ccc1O	i	i	i	?	i	i
O=C(Cc1ccc(Cl)c(Cl)c1)Nc1ccc(S(=O)(=O)Nc2cncnc2)cc1	nt	nt	nt	nt	nt	i
COc1ccc(NC(=O)CC(C)S(=O)(=O)c2ccc3c(c2)NC(=O)CO3)cc1OC (stereo not given)	i	i	i	i	i	i
COc1ccc(NCc2cccn2-c2nnc(N3CCCCC3)s2)cc1OC	i	?	i	7.94µM	83.8	i
CCN1/C(=C/C=C/c2sc3ccccc3[n+]2CC)Sc2ccccc21	i	i	i	?	i	18µM
Cc1cccc(NC(=O)CSc2nc3ccc(NC(=O)c4cccs4)cc3s2)c1	i	i	i	i	64	i
Nc1ncnc2c1ncn2[C@H]1O[C@H](CO)[C@@H](O)[C@@H]1O	nt	i	nt	nt	nt	?
NS(=O)(=O)c1cccc2c1c([N+](=O)[O-])cc1nc(O)c(O)nc12	nt	18µM	nt	nt	i	nt
Cc1cc(C)n2nc(SCC(=O)Nc3cccc(C(F)(F)F)c3)nc2n1	i	i	i	?	61	i
COc1ccc(CC(=O)NCCc2csc3nc(-c4ccccc4F)nn23)cc1	i	i	i	i	i	i
O=C1c2ccccc2-c2nc3nnnn3nc21 (tested in a mixture with another compound)	nt	0.89µM	nt	nt	nt	?
CCC(=O)N1CCOc2c(cc(-c3cc(OC)cc(OC)c3)cc2C(=O)N[C@H]2CCCN(C)C2)C1	nt	nt	nt	nt	nt	i
COc1cccc(CCc2ccccc2OCC(CN(C)C)OC(=O)CCC(=O)O)c1 (stereo not given)	i	i	i	i	94.8	i
Cc1ccc2nc3sc(C(=O)NCCN4CCOCC4)cc3cc2c1	nt	nt	nt	nt	nt	i
S=C(NCCCc1cnc[nH]1)NCCCN(Cc1ccc(Cl)c(Cl)c1)c1ccccn1	nt	nt	nt	nt	nt	i
CC(C)c1ccc(C2=CC(c3cccc(Cl)c3)n3ncnc3N2)cc1 (stereo not given)	i	i	i	i	74	i
